# Assay results: PubChem BioAssay (NCI)
# The panel holds about 83,000 compounds, 20% with a hit somewhere; the sample as a whole holds those more often.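 Cells were grown in 96-well plates and exposed to the test compound at a single concentration for 48 hours; results are reported as percent growth, with values below 10 considered active.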 A number with no mark means an inactive call. Calls of active or inactive are those of the source.
# Test system: HOP-92 NSCLC
# Test: NCI-60 one-dose screen, 48 h (100 = growth as untreated, 0 = no growth, -100 = all killed)
# Conditions: 10 µM unless noted
# Experimental: Growth inhibition of the HOP-92 human Non-Small Cell Lung tumor cell line is measured as a screen for anti-cancer activity. Cells are grown in 96 well plates and exposed to the test compound for 48 hours. Compounds are tested at a single concentration, which is 10^-5 M for most compounds. The reported endpoint is percent growth (GI% or GIPRCNT), where numbers from 0 - 100% represent growth inhibition, and numbers from -100% - 0 represent cell death. For example, a value of 40 represents 60% growth inhibition. A value of 0 means no net growth occurred over the course of the experiment. A value of -40 indicates 40% of cells at the beginning of the experiment died by the end of the experiment. A value of -100 means all cells are dead at the end of the experiment.
# NCI-60 Human Tumor Cell Lines Screen was performed using the standard one-dose NCI protocol, which is described in more detail at https://dtp.cancer.gov/discovery_development/nci-60/default.htm.
# Compounds with GIPRCNT values below 10 were considered active. Activity score was based on GIPRCNT using the following formula: […]
# Score is 0 for GIPRCNT values of 100 or above, 50 for GIPRCNT values of 0, and 100 for GIPRCNT values of -100.
row,Compound,growth
1,CC(=O)c1ccc(Nc2nccc(-c3ccc(Cl)cc3)n2)cc1,109%
2,CN(C)C(=O)OCc1ccc2c(Cl)cc(Cl)c(O)c2n1,58.8%
3,O=C(CN1C(=O)NC2NC(=O)NC21)N/N=C/c1cccc([N+](=O)[O-])c1 (stereo not given),123%
4,C#CC#CC#CC#CC#CC#CC#CC#CC[C@@H]1OC[C@H](COC(=O)O[C@@H](C(=O)O[C@H]2C[C@@]3(O)[C@@H](OC(=O)c4ccccc4)[C@@H]4[C@]5(OC(C)=O)CO[C@@H]5C[C@H](O)[C@@]4(C)C(=O)[C@H](OC(C)=O)C(=C2C)C3(C)C)[C@@H](NC(=O)c2ccccc2)c2ccccc2)O1,63.7%
5,COc1ccccc1/C=C/C1=C(C)CCC(c2ccccc2OC)C1C (stereo not given),-35% (active)
6,COc1cc(/C=C/C(=O)c2ccc(-n3cc(CN4CCN(c5cc6c(cc5F)c(=O)c(C(=O)O)cn6C5CC5)CC4)nn3)cc2)cc(OC)c1OC,88%
7,CC(C)CCc1nc2ccc(NCc3ccc(OCCN4CCC(C)CC4)cc3)cc2[nH]1,53.5%
8,CN1CC(c2ccccc2)C(C(=O)c2ccc(Br)cc2)C12C(=O)Nc1ccccc12 (stereo not given),86.3%
9,Nc1c(C(=O)c2ccc(Cl)cc2)sc(Nc2ccccc2)c1-c1nc2ccccc2s1,-18.7% (active)
10,CCCC[N+]1(C)CCN=C1Cc1ccccc1 (stereo not given),90.9%
11,COCCn1cc(-c2nc(-c3cc4cccnc4n3C)cs2)c2cc(OC)ccc21,31.4%
12,Cc1nc2ccccc2c(/C=C/c2ccc(Cl)cc2)c1C(=O)/C=C/c1ccccc1,41.4%
13,Cc1cc2nc(C(Cl)Cl)nc(-c3ccccc3)n2n1,72.9%
14,C#CCOc1cccc(Nc2ncnc3c(NC(=O)CCl)cccc23)c1,-62.1% (active)
15,COc1ccc(-c2ccc(-c3ccc(C(=N)N)nc3)s2)cc1,77.9%
16,Cc1csc(Nc2nc(-c3cccc(Cl)c3)nc(C(Cl)(Cl)Cl)n2)n1,32.7%
17,CCOC(=O)c1c(N)sc2cc(O)ccc12,121%
18,CCOC(=O)c1cc(C(=O)c2cc(OC)cc(OC)c2)n2ncccc12,47.1%
19,COc1ccc(Cn2cc3c(c2)-c2oncc2CC3)cc1,70.1%
20,Cc1cc2c(c(C)n1)CN(C(=O)Nc1nc(-c3cncs3)ccc1N)C2,90.1%

row,Compound,growth
1,O=C(CNc1ncco1)Nc1ccc(S(=O)(=O)c2ccc(NC(=O)CNc3ncco3)cc2)cc1,81%
2,CCOC(=O)/C=C1\S/C(=N\Nc2cc(=O)[nH]c3ccc(OC)cc23)N(c2ccccc2)C1=O,89.7%
3,O=C(O)CCCN1C(=O)CSC1=S,103%
4,O=C(Nc1ncc(Cc2ccccc2Cl)s1)c1ccc2c(c1)OCCO2,56.3%
5,CCOc1cc(\C=N/N=C(N)/C(N)=N\N=C/c2ccc(O)c(OCC)c2)ccc1O,116%
6,CCC(=C(c1ccc(OCCN(CC)CC)cc1)c1ccc(OCCN(CC)CC)cc1)c1ccc(Cl)cc1,33.5%
7,Brc1ccc(-c2nn(-c3ccccc3)cc2-c2nn[nH]n2)s1,62.4%
8,O=C1C(c2c(O)[nH]c3ncccc23)=Nc2ccccc21,96.9%
9,CC1(C)C2=C(C(=O)N1Cc1ccccc1)C(c1ccco1)N(C(=O)C1CCC1)CCN2 (stereo not given),115%
10,COc1cc2c(c(OC)c1OC)CCC(c1cccc(C(=O)Nc3ccc([N+](=O)[O-])cc3)c1)O2 (stereo not given),42.6%
11,Cc1c2cnccc2c(C)c2c1c1cc(C(=O)O)ccc1n2C,-3.06% (active)
12,Nc1ncc(-c2ccc3ncnc(N4CCc5ccc(Cl)cc54)c3c2)cn1,-34.5% (active)
13,COC(=O)c1nc(-c2ccccc2)oc1S(=O)(=O)N1CCN(c2ccc(OC)cc2)CC1,60%
14,CC(=O)O[C@H]1CC[C@@]2(C)C(=CC[C@@H]3[C@@H]2CC[C@]2(C)C(Cl)=C(c4nc5ccc(Cl)cn5c4NC(C)(C)C)C[C@@H]32)C1,15.6%
15,COc1nc2ccccc2cc1/C=C1/C=C(c2ccccc2)NC1=O,32.5%
16,CCN(CC)CCCNC(=O)c1c2c(n3ccccc13)C(=O)c1ncccc1C2=O,-47.1% (active)
17,COc1ccc(C2=NN3C(C2)c2cc(Br)ccc2OC3c2ccncc2)cc1 (stereo not given),82.7%
18,N/C(=N\c1nc2ccccc2s1)NC(=O)Nc1ccccc1,53.2%
19,CCN=c1sc2c(n1NC(=O)c1cc3ccc1CCc1ccc(cc1)CC3)C(=O)c1ccccc1C2=O,-9.79% (active)
20,CC(C)=CCC[C@](C)(O)C1CC[C@]2(C)[C@@H]1CC[C@@H]1[C@@]3(C)CC/C(=N\OCCC#N)C(C)(C)[C@@H]3CC[C@]12C (stereo not given in full),105%
